Data reported in PubChem BioAssay AID1159580 (chemical genetic matrix, 2015).
The whole screen tested about 5,500 compounds, of which about 2,000 (36%) were called active. Roughly 18% stayed inconclusive and do not appear here. Rule as the data show it: active = normalized growth mostly below about 0.91 (no sharp cut-off); inconclusive = no clear call, values can overlap the other calls; inactive = mostly above about 0.92. The list shows a part of the results.

Experiment: chemical genetic growth profiling, strain panel (AID 1159580);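 also: tested at 20 µM; growth read once vehicle control cultures reached saturation at 30 °C; 1 = growth at the plate median or of vehicle wells; lower values mean less growth of the strain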
Settings: growth OD

Measured: normalized growth

C[C@]12CCC(=O)C=C1CCC1C2C(=O)C[C@@]2(C)C1CC[C@]2(O)C(=O)CO (stereo partly drawn)
inactive: S. cerevisiae deletion strains, locus YJL187C, strain SWE1, active compounds read low 1.01 | S. cerevisiae deletion strains, locus YJR043C, strain POL32, active compounds read low 1 | S. cerevisiae deletion strains, locus YJR066W, strain TOR1, active compounds read low 0.967 | S. cerevisiae deletion strains, locus YKL009W, strain mrt4, active compounds read low 1.06 | S. cerevisiae deletion strains, locus YKL068W, active compounds read low 1.01 | S. cerevisiae deletion strains, locus YKL085W, strain MDH1 (second series), active compounds read low 0.994 | S. cerevisiae deletion strains, locus YKL085W, strain MDH1, active compounds read low 0.994 | S. cerevisiae deletion strains, locus YKL160W, strain elf1, active compounds read low 1 | S. cerevisiae deletion strains, locus YKR001C, strain vps1, active compounds read low 0.998 | S. cerevisiae deletion strains, locus YKR026C, strain gcn3, active compounds read low 0.99 | S. cerevisiae deletion strains, locus YKR091W, strain srl3, active compounds read low 0.999 | S. cerevisiae deletion strains, locus YLL001W, strain dnm1, active compounds read low 1.03 | S. cerevisiae deletion strains, locus YLL026W, active compounds read low 1 | S. cerevisiae deletion strains, locus YLL041C, strain sdh2, active compounds read low 1.01 | S. cerevisiae deletion strains, locus YLR027C, strain aat2, active compounds read low 1.01 | S. cerevisiae deletion strains, locus YLR039C, strain RIC1, active compounds read low 1.01 | S. cerevisiae deletion strains, locus YLR058C, strain SHM2, active compounds read low 0.981 | S. cerevisiae deletion strains, locus YLR102C, strain apc9, active compounds read low 0.995 | S. cerevisiae deletion strains, locus YLR113W, strain HOG1, active compounds read low 0.951 | S. cerevisiae deletion strains, locus YLR221C, strain rsa3, active compounds read low 1 | S. cerevisiae deletion strains, locus YLR258W, strain gsy2, active compounds read low 1.01 | S. cerevisiae deletion strains, locus YLR262C, strain YPT6 (second series), active compounds read low 0.995 | S. cerevisiae deletion strains, locus YLR262C, strain YPT6, active compounds read low 1.03 | S. cerevisiae deletion strains, locus YLR268W, strain sec22, active compounds read low 1.05 | S. cerevisiae deletion strains, locus YLR320W, strain mms22, active compounds read low 0.988 | S. cerevisiae deletion strains, locus YLR330W, strain CHS5, active compounds read low 1 | S. cerevisiae deletion strains, locus YLR342W, strain FKS1 (second series), active compounds read low 1.03 | S. cerevisiae deletion strains, locus YLR342W, strain FKS1, active compounds read low 0.992 | S. cerevisiae deletion strains, locus YLR357W, strain rsc2, active compounds read low 0.993 | S. cerevisiae deletion strains, locus YLR370C, strain arc18, active compounds read low 1.01 | S. cerevisiae deletion strains, locus YLR371W, strain rom2, active compounds read low 1.01 | S. cerevisiae deletion strains, locus YLR384C, strain iki3, active compounds read low 1 | S. cerevisiae deletion strains, locus YLR418C, strain cdc73, active compounds read low 1.03 | S. cerevisiae deletion strains, locus YML016C, strain PPZ1, active compounds read low 1 | S. cerevisiae deletion strains, locus YML032C, strain rad52, active compounds read low 0.957 | S. cerevisiae deletion strains, locus YML120C, strain ndi1, active compounds read low 1.02 | S. cerevisiae deletion strains, locus YML124C, strain tub3, active compounds read low 1 | S. cerevisiae deletion strains, locus YMR058W, strain fet3, active compounds read low 0.998 | S. cerevisiae deletion strains, locus YMR078C, strain ctf18, active compounds read low 1 | S. cerevisiae deletion strains, locus YMR125W, strain sto1, active compounds read low 1 | S. cerevisiae deletion strains, locus YMR129W, active compounds read low 0.989 | S. cerevisiae deletion strains, locus YMR205C, strain PFK2, active compounds read low 0.987 | S. cerevisiae deletion strains, locus YMR223W, strain ubp8, active compounds read low 0.977 | S. cerevisiae deletion strains, locus YMR231W, strain pep5, active compounds read low 1.01 | S. cerevisiae deletion strains, locus YMR263W, strain SAP30, active compounds read low 1 | S. cerevisiae deletion strains, locus YMR307W, strain GAS1, active compounds read low 1.03 | S. cerevisiae deletion strains, locus YNL067W, strain RPL9B, active compounds read low 1 | S. cerevisiae deletion strains, locus YNL071W, strain lat1, active compounds read low 1.01 | S. cerevisiae deletion strains, locus YNL183C, strain NPR1, active compounds read low 0.926 | S. cerevisiae deletion strains, locus YNL209W, strain ssb2, active compounds read low 1 | S. cerevisiae deletion strains, locus YNL233W, strain BNI4, active compounds read low 0.994 | S. cerevisiae deletion strains, locus YNL248C, strain rpa49, active compounds read low 1 | S. cerevisiae deletion strains, locus YNL250W, strain rad50, active compounds read low 0.999 | S. cerevisiae deletion strains, locus YNL271C, strain bni1, active compounds read low 1 | S. cerevisiae deletion strains, locus YNL298W, strain CLA4, active compounds read low 1.02 | S. cerevisiae deletion strains, locus YNL307C, strain MCK1, active compounds read low 1.01 | S. cerevisiae deletion strains, locus YNL322C, strain KRE1 (second series), active compounds read low 1 | S. cerevisiae deletion strains, locus YNR049C, strain mso1, active compounds read low 1.01 | S. cerevisiae deletion strains, locus YNR052C, strain pop2, active compounds read low 1 | S. cerevisiae deletion strains, locus YOL012C, strain htz1 0.71 | S. cerevisiae deletion strains, locus YOL147C, strain pex11, active compounds read low 1.01 | S. cerevisiae deletion strains, locus YOR001W, strain rrp6, active compounds read low 1.01 | S. cerevisiae deletion strains, locus YOR061W, strain CKA2, active compounds read low 1.01 | S. cerevisiae deletion strains, locus YOR069W, strain VPS5, active compounds read low 1.01 | S. cerevisiae deletion strains, locus YOR070C, strain gyp1, active compounds read low 1.01 | S. cerevisiae deletion strains, locus YOR080W, strain dia2, active compounds read low 1 | S. cerevisiae deletion strains, locus YOR083W, strain WHI5, active compounds read low 1 | S. cerevisiae deletion strains, locus YOR106W, strain vam3, active compounds read low 1.01 | S. cerevisiae deletion strains, locus YOR136W, strain idh2, active compounds read low 1.01 | S. cerevisiae deletion strains, locus YOR144C, strain elg1, active compounds read low 1 | S. cerevisiae deletion strains, locus YOR184W, strain ser1, active compounds read low 1.03 | S. cerevisiae deletion strains, locus YOR231W, strain MKK1, active compounds read low 0.985 | S. cerevisiae deletion strains, locus YOR265W, strain rbl2, active compounds read low 1.02 | S. cerevisiae deletion strains, locus YOR270C, strain vph1, active compounds read low 1.04 | S. cerevisiae deletion strains, locus YOR290C, strain snf2, active compounds read low 0.964 | S. cerevisiae deletion strains, locus YOR316C, strain cot1, active compounds read low 1 | S. cerevisiae deletion strains, locus YPL051W, strain arl3, active compounds read low 1.02 | S. cerevisiae deletion strains, locus YPL055C, strain LGE1, active compounds read low 0.992 | S. cerevisiae deletion strains, locus YPL078C, strain atp4, active compounds read low 1.01 | S. cerevisiae deletion strains, locus YPL106C, strain sse1, active compounds read low 0.96 | S. cerevisiae deletion strains, locus YPL240C, strain hsp82, active compounds read low 0.981 | S. cerevisiae deletion strains, locus YPL256C, strain CLN2, active compounds read low 0.981 | S. cerevisiae deletion strains, locus YPR119W, strain clb2, active compounds read low 1 | S. cerevisiae deletion strains, locus YPR141C, strain kar3, active compounds read low 0.994 | S. cerevisiae deletion strains, locus YPR163C, strain tif3, active compounds read low 0.996 | S. cerevisiae deletion strains, locus YPR167C, strain met16, active compounds read low 1.01 | S. cerevisiae deletion strains, strain wtn01, active compounds read low 1.05 | S. cerevisiae strains, strain wild type, active compounds read low 0.995
